PubChem BioAssay AID1446 (The Scripps Research Institute Molecular Screening Center, 2008)
The campaign covered roughly 220,000 compounds. About 2,400 (1.1%) were called active.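 How the source made its calls: active means inhibition above the campaign mean plus 3 SD over all tested compounds (cut at about 24% in these data); inactive means the rest.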 The full list was thinned out, with actives kept by preference.

Experiment: reduced viability of JAK2V617F-dependent Ba/F3 cells, primary screen, JAK2V617F inhibitor project, cell-based, Ba/F3 EpoR-JAK2V617F, luminescence (AID 1446);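 further: cytokine-independent growth of Ba/F3 cells driven by EpoR plus mutant JAK2; 0% = DMSO-treated cells and 100% = JAK inhibitor I control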
Conditions: ATP luminescence, at 5.6 µM, hits give high values

Row | Compound | inhibition
1 | Fc1ccc2[nH]c3c(N4CCSCC4)ncnc3c2c1 | -5.13% (inactive)
2 | CC1CCCN(S(=O)(=O)c2ccc(C(=O)Nc3nnc(-c4ccncc4)o3)cc2)C1 (configuration not stated) | -1.33% (inactive)
3 | COc1ccc(C(=O)NC(Cc2ccc(OC(=O)c3ccc(OC)cc3)cc2)C(=O)O)cc1 (configuration not stated) | -2.6% (inactive)
4 | CCN(CC)CCOC(=O)c1ccc(NC(=O)CNC(=O)c2ccccc2)cc1 | 0.68% (inactive)
5 | Cc1ccc(NC(=S)N(CCCN2CCC(C)CC2)Cc2ccco2)cc1 | 25.4% (active)
6 | O=C1CC(c2c(F)cccc2Cl)C(n2cncn2)C(O)=C1C1NCCc2ccccc21 (configuration not stated) | -3.23% (inactive)
7 | COc1cc2c(cc1/C=C1/NC(=O)N(c3ccccc3)C1=O)OCO2 | 0.39% (inactive)
8 | CC(C)NC(=S)N1CCN(C(c2ccccc2)c2ccccc2)CC1 | 1.76% (inactive)
9 | O=C(Nc1ccccc1-c1ccccc1)c1cccs1 | 6.54% (inactive)
10 | CC1C(=O)NC(=O)C1c1ccccc1 (configuration not stated) | -4.47% (inactive)
11 | CCc1cc(C(=O)c2ccc(OC)cc2)c(NC(=O)CN2CCN(C)CC2)s1 | -1.89% (inactive)
12 | CCOC(=O)c1cc(-c2nnc(-c3cc(OC)c(OC)c(OC)c3)o2)c(C)nc1C | 0.18% (inactive)
13 | CC(C)(C)c1ccc(CCC2OCC(CN3CCOCC3)O2)cc1 (configuration not stated) | 0.42% (inactive)
14 | O=C(CC(c1ccccc1)c1cc(Cl)ccc1O)NCCN1CCOCC1 (configuration not stated) | -3.6% (inactive)
15 | CC(CNS(=O)(=O)c1ccc(Br)cc1)CN(C)C (configuration not stated) | -1.94% (inactive)
16 | O=C(CCN1CCCCC1)N=Nc1c(O)[nH]c2ccccc12 | 1.24% (inactive)
17 | CC(=O)c1ccc(Oc2cc(C)nc(-n3nc(C)cc3C)n2)cc1 | 64.7% (active)
18 | COc1cccc(C(=O)Nc2ccc(N3CCCC3)cc2)c1 | 59.5% (active)
19 | CCOC(=O)c1c(-c2ccc(C)cc2)csc1/N=C(\C)C1=C(O)c2ccccc2C1=O | -3.38% (inactive)
20 | CCCOc1ccccc1C1CC(=O)Nc2cc3c(cc21)OCO3 (configuration not stated) | 74.4% (active)
21 | CCCc1nc2ccccc2c(=O)n1/N=C/c1ccc(O)c(O)c1 | 26.5% (active)
22 | O=C(N/N=C/c1coc2ccccc2c1=O)c1cc2ccccc2o1 | 2.09% (inactive)
23 | O=c1cc(-c2ccccc2)[nH]c2cc(F)ccc12 | 70.7% (active)
24 | Cn1c(=O)c2c(nc(NCCc3ccccc3)n2Cc2ccccc2)n(C)c1=O | 1.54% (inactive)
25 | Cc1cc(C(=O)CCl)c(C)n1CC1COc2ccccc2O1 (configuration not stated) | 2.03% (inactive)

Row | Compound | inhibition
26 | O=C(NNC(=O)c1csc(-c2cccnc2)n1)Nc1ccc(Cl)cc1 | -0.26% (inactive)
27 | Cn1c(CCN2CCCCCC2)nc2cc(NC(=O)Nc3ccccc3)ccc21 | 77.4% (active)
28 | Cc1cc(C)n(-c2cc(Oc3ccccc3)ncn2)n1 | 0.29% (inactive)
29 | COc1ccc2c(Cl)c(C(=O)NCc3ccco3)sc2c1 | -3.38% (inactive)
30 | N/C(=N\OC(=O)Nc1ccccc1)c1ccno1 | 4.88% (inactive)
31 | O=C(Cc1ccccc1)Nc1c(Cl)ccc2nsnc12 | -3.82% (inactive)
32 | COc1ccc(OCC(=O)NNC(=O)c2cccc(C)c2)cc1 | -0.28% (inactive)
33 | COc1ccc(CCNS(=O)(=O)c2ccc(C(=O)NCc3ccco3)cc2)cc1OC | -0.49% (inactive)
34 | COc1ccc(Nc2cc(=O)oc3ccccc23)cc1 | 55.1% (active)
35 | CCOC(=O)C1(S(=O)(=O)c2ccccc2)CCN(Cc2ccccc2)CC1 | 0.13% (inactive)
36 | S=c1[nH]nc(-c2ccccc2)n1/N=C/c1c[nH]c2ccccc12 | -2.71% (inactive)
37 | COc1ccc(CCNC(=O)C(=O)NCC2CCNCC2)cc1OC | -3.6% (inactive)
38 | Cc1ccc(S(=O)(=O)N(C)c2ccc(OCC(=O)NC3=NCCS3)cc2)cc1 | 4.42% (inactive)
39 | c1ccc2c(c1)CSc1sccc1C2=C1CCNCC1 | 45.9% (active)
40 | COc1ccc2nc(Nc3nc(-c4ccncc4)cs3)sc2c1 | 3.58% (inactive)
41 | CC1CCN(S(=O)(=O)c2ccc(S(=O)(=O)NCc3cccnc3)cc2)CC1 | 0.32% (inactive)
42 | COc1ccc(Nc2cc(=O)n(-c3ccccc3)c3c2c(=O)n(C)c(=O)n3C)cc1 | 0.16% (inactive)
43 | CCOC(=O)N1CCN(C(=O)C2CCN(c3ncnc4c3sc3cccc(F)c34)CC2)CC1 | 43.9% (active)
44 | Cc1n[nH]c(=O)n1-c1ccc(C(C)C)cc1 | 0.05% (inactive)
45 | CCCCCCCCn1c2c(c(=N)c3c1CCC3)CCCC2 | 101% (active)
46 | O=C(Nc1nc2ccc([N+](=O)[O-])cc2s1)c1ccncc1 | -1.41% (inactive)
47 | CSC(=S)N/N=C/c1c[nH]c2ccccc12 | -3.06% (inactive)
48 | CCc1nnc(NC(=O)CSc2nnnn2-c2cccc(C(C)=O)c2)s1 | -3.92% (inactive)
49 | COc1ccccc1/C=N\Nc1cc(C)nc(-n2nc(C)cc2C)n1 | -2.19% (inactive)
50 | COc1ccc(/C=C2/SC(=O)N(CCCCCC(=O)Nc3ccccc3C(=O)O)C2=S)cc1 | -2.34% (inactive)

Row | Compound | inhibition
51 | O=C(O)CCC(=O)Nc1nc2ccc([N+](=O)[O-])cc2s1 | 3.19% (inactive)
52 | CCOc1ccc(C2c3[nH]c4ccccc4c3CCN2Cc2cccn2-c2ncccn2)cc1 (configuration not stated) | -1.83% (inactive)
53 | CCn1c2ccccc2c2cc(CC(N)=O)ccc21 | 2.78% (inactive)
54 | O=C(O)CS/C(=C\c1ccc(F)cc1)c1nc2ccccc2s1 | -2.1% (inactive)
55 | CCOC(=O)C1CCN(C(=O)/C=C/c2cc(OC)c(OC)c(OC)c2)CC1 | -2.65% (inactive)
56 | CN(C(=O)CSc1nnc(-c2n[nH]c3ccccc23)o1)c1ccccc1 | 2.55% (inactive)
57 | Cc1ccc(O)c(CNc2nc3ccccc3n2C)c1 | 1.4% (inactive)
58 | O=c1[nH]c2ccccc2s1 | 1.22% (inactive)
59 | O=C(NC(=O)c1ccccc1N1CCCCC1)Nc1ccc(Br)cc1 | 0.79% (inactive)
60 | CCCOC(=O)c1[nH]c2c(c1C)C(=O)CC(c1cc(OC)c(OC)c(OC)c1)C2 (configuration not stated) | 17.1% (inactive)
61 | CCN1/C(=C/C(=S)Nc2ccccc2)Sc2ccccc21 | -4.02% (inactive)
62 | CC(C)CN1CCNC(=O)C1CC(=O)N(C)CC1CCOCC1 (configuration not stated) | -1.14% (inactive)
63 | CC1(C)CC(=O)C=C(N2CCCC2)C1 | -0.55% (inactive)
64 | Cc1ccc(NC(=O)CC(=O)Nc2ccc(C)cc2)cc1 | -3.42% (inactive)
65 | CCOc1cc(C(=O)N2CCc3cc(OC)c(OC)cc3C2)ccc1OC(F)F | 82.7% (active)
66 | Fc1ccc2[nH]c3c(N4CCN(Cc5ccc6c(c5)OCO6)CC4)ncnc3c2c1 | 37.1% (active)
67 | COCCn1c(SCC(=O)c2[nH]c(C)c(C(C)=O)c2C)nc2ccccc2c1=O | 1.81% (inactive)
68 | CC(C)(C)c1cc(P(=O)(c2ccccc2)c2ccccc2)ccc1O | -0.07% (inactive)
69 | CCN1/C(=C/c2ccc3ccc(C)cc3[n+]2CC)Sc2ccccc21 | 100% (active)
70 | CC(C)(C)NC(=O)c1ccc(Cn2cc(C(F)(F)F)ccc2=O)cc1 | 0.95% (inactive)
71 | O=C(Nc1cccc([N+](=O)[O-])c1)Nc1ccc(Cl)cn1 | -2.62% (inactive)
72 | Clc1ccc(C[n+]2cc(-c3ccc(Cl)cc3)n3c2CCC3)cc1 | 50.1% (active)
73 | CC1(C)C2CC=C(/C=N/NC(=O)c3ccc(Cl)cc3)C1C2 (configuration not stated) | -0.76% (inactive)
74 | Cc1nn(-c2ccccc2)c(C)c1NC(=O)CCl | 3.19% (inactive)
75 | CCOP(=O)(OCC)C(Nc1cccc(C)c1)c1ccc(F)cc1 (configuration not stated) | -3.26% (inactive)

Row | Compound | inhibition
76 | CN(CC(=O)Nc1cccc(F)c1)CC(=O)Nc1cccc([N+](=O)[O-])c1 | 1.69% (inactive)
77 | Cc1ccc(C(=O)NN(CCC#N)C2=NS(=O)(=O)c3ccccc32)cc1 | -4.16% (inactive)
78 | O=c1[nH]c(CSc2ccccc2)nc2c1oc1ccccc12 | -0.61% (inactive)
79 | COc1ccc(CC(=O)NCc2nnc(SCC(=O)Nc3nccs3)n2C)cc1 | -0.03% (inactive)
80 | COc1ccc(NS(=O)(=O)c2ccc(NC(=O)c3ccc(N(C)S(C)(=O)=O)cc3)cc2)cc1 | 22.6% (inactive)
81 | CSCC(=O)N1CCCC(C(=O)c2cc(F)ccc2F)C1 (configuration not stated) | 67.6% (active)
82 | CC(C)CNC(=O)COC(=O)/C=C/c1ccco1 | -3.59% (inactive)
83 | COc1cc2c(cc1OC)C(/C=C/c1ccco1)=NCC2 | 1.51% (inactive)
84 | CCCC1=Nc2cc(C(=O)NCc3ccco3)ccc2Sc2ccccc21 | 81.1% (active)
85 | COc1ccc(NC(=S)NCCNC(C)=O)cc1 | -1.93% (inactive)
86 | Cc1cccc(-[n+]2c(-c3cccc(Br)c3)[nH]c3nc4ccccc4nc32)c1 | -1.46% (inactive)
87 | CCCCCCc1cc2cc(-c3nnc(-c4cccc(OC)c4)o3)c(=O)oc2cc1O | -1.07% (inactive)
88 | COc1ccc(C2=NOC(C(=O)NCc3ccco3)C2)cc1OC (configuration not stated) | 56.5% (active)
89 | Oc1ccc2ccccc2c1C=Nc1ccccc1 | 0.08% (inactive)
90 | CCOC(=O)c1[nH]c2c(c1C)C(=O)CC(c1ccc(N(C)C)cc1)C2 (configuration not stated) | 0.77% (inactive)
91 | COc1ccc2nc(Nc3nc4ccc(NC(C)=O)cc4s3)sc2c1 | -4.43% (inactive)
92 | Cc1nc(C(=O)N2CCCC(C(=O)c3ccc(Cl)cc3)C2)cs1 (configuration not stated) | -2.53% (inactive)
93 | CC(=O)N1CCN(S(=O)(=O)c2c(F)cc(F)c(Cl)c2F)CC1 | -1.72% (inactive)
94 | CC(C)C(=O)Nc1oc(-c2ccccc2)cc1C#N | 0.17% (inactive)
95 | C/C(CC(=O)NC(C)(C)C)=N\NC(=O)c1ccco1 | -1.54% (inactive)
96 | CCN1CCN(CCNC(=O)c2ccc(/C=C3/Sc4ccccc4N(Cc4cccc(C)c4)C3=O)cc2)CC1 | 4.4% (inactive)
97 | COc1cc(OC)cc(C(=O)N[C@H](C(=O)Nc2nc3ccccc3[nH]2)C(C)C)c1 | 76.2% (active)
